Activity calls are given as the source filed them. Calls follow the shape of the dose curve; as a rule, active = well fitted curve in the direction sought with a large enough effect; inconclusive = small, poorly fitted or top-dose-only effect, or effect the other way, or another doubt; inactive = no such curve, though single readings can be large or run the other way.
Experiment: Inducers of the Endoplasmic Reticulum Stress Response (ERSR) in human glioma: Validation (AID 504836)
Conditions: human glioma cells, ER stress response reporter; series mostly up to 38.3 µM
From the text: Primary protein unfolding takes place for many diseases, including diabetes and hypoxia, , and triggers a reaction in the cells called ER stress response (ERSR). ). ERSR is designed as a repair mechanism, but ultimately leads to cell death via apoptosis if conditions triggering protein unfolding persist (1). The molecular clue to ERSR activation is the enhancement of the expression of key molecular chaperones, including the glucose regulated protein (GRP) 78. GRP78 is the main sensor for protein folding and the main actuator of the ERSR.
In a collaboration between the Southern Research Institute and the NIH Chemical Genomics Center, a cell based screen was developed that reliably uses GRP78 as a sensor to identify small molecules as inducers of ERSR. In resting conditions, GRP78 binds proteins and acts as a natural repressor. Once unfolded proteins are present in the ER, GRP78 releases some of the repressors and binds to the unfolded proteins. The release of the repressors executes the ERSR program. Using a human glioma cell line in a miniaturized, luminescent format, a high-throughput screen was developed to identify actuators of the ERSR.
(1) Soboloff, J. and S. A. Berger (2002). "Sustained ER Ca2+ depletion suppresses protein synthesis and induces activation-enhanced cell death in mast cells." J Biol Chem 277(16): 13812-20.
NIH Chemical Genomics Center [NCGC]
NIH Molecular Libraries Probe Centers Network [MLPCN]
Assay Submitter (PI): Maurizio Grimaldi, Southern Research Institute
Stable transfected human glioma cell line, U87-MG, are dispensed at density 1000 cells/well into Greiner white solid bottom 1536-well assay plates. Compounds are transferred via Kalypsys pin tool equipped with 1536-pin array (10nl slotted pins, V&P Scientific, San Diego, CA). The assay plates will be incubated for 16 hours and developed by adding appropriate quantities of the Promega Bright Glo reagent. The plates will be incubated at room temperature for 10 minutes prior to being transferred into a ViewLux high-throughput CCD imager (PerkinElmer), wherein end-point measurements of luminescence are acquired.

Row | Compound | outcome
1 | COc1cc(SC)ccc1C(=O)N1CCC(Cc2ccccc2)CC1 | inactive
2 | O=C1O/C(=C/Br)CCC1c1cccc2ccccc12 (stereo not given) | inactive
3 | Cn1cnc2c(NCc3ccccc3)nc(NCCO)nc21 | inactive
4 | CN1CCc2cc(NC(=O)Nc3cccnc3)ccc21 | inactive
5 | NC1CONC1=O (stereo not given) | inactive
6 | CN1CCCC1CCOC(C)(c1ccccc1)c1ccc(Cl)cc1 (stereo not given) | inactive
7 | CCCCCCCCCC(=O)NC(CN1CCOCC1)[C@H](O)c1ccccc1 (stereo not given in full) | inactive
8 | CN1CCc2cc(Cl)c(O)cc2[C@@H](c2ccccc2)C1 | inactive
9 | CCCCCC(O)c1cccc(OCc2ccc3ccccc3n2)c1 (stereo not given) | inactive
10 | Cc1cc(O)c2c(c1)C(=O)c1cc(O)cc(O)c1C2=O | inactive
11 | Cn1ncc(S(=O)(=O)Cc2ccccc2)c(Br)c1=O | inactive
12 | Nc1ncnc2c1ncn2[C@@H]1O[C@H](COP(=O)(O)CP(=O)(O)OP(=O)(O)O)[C@@H](O)[C@H]1O | inactive
13 | CN1CCc2ccccc2Cc2[nH]c3ccccc3c2CC1 | inactive
14 | NS(=O)(=O)c1cccc2c1c([N+](=O)[O-])cc1nc(O)c(O)nc12 | inactive
15 | CC1C(=O)N(C)C(=O)c2nc[nH]c21 (stereo not given) | inactive
16 | CN=C(N)NCCC[C@H](N)C(=O)O | inactive
17 | O=C1c2c(O)cc(O)cc2OC(c2ccc(O)c(O)c2)C1O (stereo not given) | inactive
18 | CCCCC#Cc1nc(NC)c2ncn([C@@H]3O[C@H](CO)[C@@H](O)[C@H]3O)c2n1 | inactive
19 | CC1CCN=C(N)S1 (stereo not given) | inactive
20 | COc1cc(CC(=O)O)ccc1O | inactive

Row | Compound | outcome
21 | NO | inactive
22 | COc1cc(/C=C(\C#N)C(=O)Nc2nnc(C(F)(F)F)s2)ccc1OCc1ccc(C(F)(F)F)cc1C(F)(F)F | inactive
23 | Ic1ccc(N2CCN(Cc3c[nH]c4ncccc34)CC2)cc1 | inactive
24 | CN(C)c1ccc(/C=C2\C(=O)Nc3ccccc32)cc1 | inactive
25 | Nc1ccc(-c2nc3ccc(-c4nc5ccc(N)cc5[nH]4)cc3[nH]2)cc1 | inactive
26 | NCCCNCCCCNCCCN | inactive
27 | N[C@@H](Cc1c[nH]c2ccccc12)C(=O)O | inactive
28 | O=c1[nH]c2cc(C(F)(F)F)ccc2n1-c1cc(C(F)(F)F)ccc1O | inactive
29 | Cc1cc(Cn2cnc3c2C[C@@H](C(=O)O)N(C(=O)C(c2ccccc2)c2ccccc2)C3)ccc1N | inactive
30 | O=S(=O)(c1cccc2c(I)cccc12)N1CCCNCC1 | inactive
31 | Nc1nc2c(cnn2CCc2ccccc2)c2nc(-c3ccco3)nn12 | inactive
32 | CCCCCCCCCCC/C=C\C(C)(C)/C=C\CCCC(=O)O | inactive
33 | OCC1NCC(O)C(O)C1O (stereo not given) | inactive
34 | Oc1ccc(Cn2cc[nH]c2=S)cc1 | inactive
35 | C[C@]12C=CC(=O)C=C1CC[C@@H]1C2=CC[C@]2(C)[C@@H](C(=O)CN3CCN(c4cc(N5CCCC5)nc(N5CCCC5)n4)CC3)CC[C@@H]12 | inactive
36 | NC(=O)CNCCC(c1ccccc1)c1ccccc1 | inactive
37 | OC(CN1CCN(c2cccc(Cl)c2)CC1)C(c1ccccc1)c1ccccc1 (stereo not given) | inactive
38 | CC(=O)/C(C)=N/O | inactive
39 | N#CC(=C(\N)Sc1ccccc1N)/C(C#N)=C(/N)Sc1ccccc1N | inactive
40 | Nc1nc(Nc2ccccc2)nc2c1ncn2[C@@H]1O[C@H](CO)[C@@H](O)[C@H]1O | inactive

Reference: PubChem BioAssay (NCATS)
